Experimental data reported in PubChem BioAssay (EPA / NIEHS).
Where “and” joins values, the source holds several entries; their conditions need not be identical. Equal values may be shown once. A structure can be active in one record and inactive in another. Calls of active or inactive are those of the source. Rule for the calls: active = hit-call score of the fitted dose curve at least 0.9, where 1 is the maximum; inactive = score below 0.9.

Columns and labels:
[1] = read-out: Thrombomodulin, THBD (gene 7056); assay: BSK_CASM3C_Thrombomodulin: BioMAP Diversity Plus: CASM3C Assay for Thrombomodulin Biomarker Activity (AID 2283051); settings: primary human coronary artery smooth muscle cells; actives raise or lower the signal;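 note: thrombomodulin protein level measured by ELISA 24 h after dosing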
[2] = read-out: Tissue Factor, F3 (gene 2152); assay: BSK_CASM3C_TissueFactor: BioMAP Diversity Plus: CASM3C Assay for Tissue Factor Biomarker Activity (AID 2283052); settings: primary human coronary artery smooth muscle cells; actives raise or lower the signal;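 note: cell surface tissue factor protein level read by ELISA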
[3] = read-out: Interferon-gamma inducible Protein 10 (IP10), CXCL10 (gene 3627); assay: BSK_hDFCGF_IP10: BioMAP Diversity Plus: hDFCGF Assay for Interferon-gamma inducible Protein 10 (IP10) Biomarker Activity (AID 2283053); settings: primary human foreskin fibroblasts; actives raise or lower the signal
In short: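 IP-10 levels, quantified by ELISA, are taken from human foreskin fibroblast cultures 24 h after chemical treatment, with DMSO serving as negative control and baseline for bidirectional analysis.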

[4] = read-out: Urokinase-type plasminogen activator receptor (uPAR), PLAUR (gene 5329); assay: BSK_CASM3C_uPAR: BioMAP Diversity Plus: CASM3C Assay for Urokinase-type plasminogen activator receptor (uPAR) Biomarker Activity (AID 2283054); settings: primary human coronary artery smooth muscle cells; actives raise or lower the signal;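 note: cell-surface uPAR protein level quantified by ELISA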
[5] = read-out: Vascular cell adhesion molecule 1 (VCAM1), VCAM1 (gene 7412); assay: BSK_CASM3C_VCAM1: BioMAP Diversity Plus: CASM3C Assay for Vascular cell adhesion molecule 1 (VCAM1) Biomarker Activity (AID 2283055); settings: primary human coronary artery smooth muscle cells; actives raise or lower the signal;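 note: VCAM-1 protein level quantified by ELISA on the cells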
[6] = read-out: Collagen III, COL3A1 (gene 1281); assay: BSK_hDFCGF_CollagenIII: BioMAP Diversity Plus: hDFCGF Assay for Collagen III Biomarker Activity (AID 2283056); settings: primary human foreskin fibroblasts; actives raise or lower the signal
In short: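 Human foreskin fibroblast primary cultures sampled 24 h after dosing; Collagen III quantified by ELISA. Signal fitted bidirectionally against DMSO baseline.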

[7] = read-out: Epidermal growth factor receptor (EGFR), EGFR (gene 1956); assay: BSK_hDFCGF_EGFR: BioMAP Diversity Plus: hDFCGF Assay for Epidermal growth factor receptor (EGFR) Biomarker Activity (AID 2283057); settings: primary human foreskin fibroblasts; actives raise or lower the signal
In short: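 Measured by ELISA: EGFR levels on primary human foreskin fibroblasts 24 h after chemical treatment, analysed relative to DMSO with bidirectional fitting.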

[8] = read-out: Interleukin-8 (IL8), CXCL8 (gene 3576); assay: BSK_hDFCGF_IL8: BioMAP Diversity Plus: hDFCGF Assay for Interleukin-8 (IL8) Biomarker Activity (AID 2283058); settings: primary human foreskin fibroblasts; actives raise or lower the signal
In short: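 Primary human foreskin fibroblasts (hDFCGF system) dosed with chemical; IL-8 measured by ELISA 24 hours later. Bidirectional curve fitting relative to DMSO baseline; cytotoxicity tracked in parallel cultures by SRB total protein staining.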

[9] = BSK_hDFCGF_Proliferation: Cell Proliferation Assessment in the BioMAP Diversity Plus: hDFCGF Assay (AID 2283059); settings: primary human foreskin fibroblasts;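 note: curves fitted for both rise and fall of signal versus DMSO baseline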
In short: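 Sub-confluent human foreskin fibroblast cultures receive test chemical […]. Relative cell number is quantified by sulforhodamine B staining (0.1%, after 10% TCA fixation) at 560 nm, with bidirectional fitting referenced to DMSO.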

[10] = read-out: Macrophage colony-stimulating factor (MCSF), CSF1 (gene 1435); assay: BSK_hDFCGF_MCSF: BioMAP Diversity Plus: hDFCGF Assay for Macrophage colony-stimulating factor (MCSF) Biomarker Activity (AID 2283060); settings: primary human foreskin fibroblasts; actives raise or lower the signal
In short: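 Human foreskin fibroblast primary cultures; M-CSF measured by ELISA 24 hours after chemical dosing. Bidirectional fitting relative to DMSO, with overt cytotoxicity tracked by parallel SRB total-protein staining (0.1% SRB, 10% TCA fixation, 560 nm).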

[11] = read-out: TIMP metallopeptidase inhibitor 1 (TIMP1), TIMP1 (gene 7076); assay: BSK_hDFCGF_TIMP1: BioMAP Diversity Plus: hDFCGF Assay for TIMP metallopeptidase inhibitor 1 (TIMP1) Biomarker Activity (AID 2283062); settings: primary human foreskin fibroblasts; actives raise or lower the signal
In short: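 Human foreskin fibroblast primary cultures dosed for 24 h; secreted/surface TIMP-1 quantified by ELISA. Bidirectional curve fitting against DMSO baseline; cytotoxicity tracked in parallel cultures by SRB total-protein staining.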

[12] = read-out: Monokine induced gamma interferon (MIG), CXCL9 (gene 4283); assay: BSK_hDFCGF_MIG: BioMAP Diversity Plus: hDFCGF Assay for Monokine induced gamma interferon (MIG) Biomarker Activity (AID 2283063); settings: primary human foreskin fibroblasts; actives raise or lower the signal
In short: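 MIG/CXCL9 measured by ELISA 24 h after dosing primary human skin fibroblasts. Activity fitted in both directions against DMSO controls. Cytotoxicity was checked in parallel cultures by SRB staining read at 560 nm.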

[13] = read-out: Matrix Metallopeptidase 1 (MMP1), MMP1 (gene 4312); assay: BSK_hDFCGF_MMP1: BioMAP Diversity Plus: hDFCGF Assay for Matrix Metallopeptidase 1 (MMP1) Biomarker Activity (AID 2283064); settings: primary human foreskin fibroblasts; actives raise or lower the signal
In short: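 Primary human foreskin fibroblasts in the hDFCGF system were dosed with test chemical, and MMP1 was measured by ELISA 24 h later. Values come from bidirectional curve fitting against the DMSO baseline.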

[14] = read-out: Vascular cell adhesion molecule 1 (VCAM1), VCAM1 (gene 7412); assay: BSK_hDFCGF_VCAM1: BioMAP Diversity Plus: hDFCGF Assay for Vascular cell adhesion molecule 1 (VCAM1) Biomarker Activity (AID 2283065); settings: primary human foreskin fibroblasts; actives raise or lower the signal;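 for AC50: VCAM-1 protein level quantified by ELISA after 24 h chemical exposure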
In short: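 Human foreskin fibroblast primary cells dosed with chemical, VCAM-1 measured by ELISA at 24 h. Bidirectional curve fitting relative to DMSO as negative control/baseline.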

[15] = read-out: Plasminogen activator inhibitor-1 (PAI1), SERPINE1 (gene 5054); assay: BSK_hDFCGF_PAI1: BioMAP Diversity Plus: hDFCGF Assay for Plasminogen activator inhibitor-1 (PAI1) Biomarker Activity (AID 2283066); settings: primary human foreskin fibroblasts; actives raise or lower the signal
In short: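 PAI-1 levels, determined by ELISA, served as the endpoint in human foreskin fibroblast cultures exposed to compound for 24 h, with DMSO as baseline.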

[16] = read-out: Intercellular Adhesion Molecule 1 (ICAM1), ICAM1 (gene 3383); assay: BSK_KF3CT_ICAM1: BioMAP Diversity Plus: KF3CT Assay for Intercellular Adhesion Molecule 1 (ICAM1) Biomarker Activity (AID 2283067); settings: primary human keratinocytes with fibroblasts; actives raise or lower the signal
In short: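 Human keratinocyte–foreskin fibroblast co-culture was treated for 24 h. Cell-surface ICAM-1 was quantified by ELISA, fitted bidirectionally relative to DMSO. Cytotoxicity was checked in parallel cultures by SRB total-protein staining.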

[17] = read-out: Interferon-gamma inducible Protein 10 (IP10), CXCL10 (gene 3627); assay: BSK_KF3CT_IP10: BioMAP Diversity Plus: KF3CT Assay for Interferon-gamma inducible Protein 10 (IP10) Biomarker Activity (AID 2283068); settings: primary human keratinocytes with fibroblasts; actives raise or lower the signal
In short: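 ELISA read-out of IP-10 after 24 h chemical dosing of human skin primary co-culture (keratinocytes, foreskin fibroblasts). Gain or loss of signal relative to DMSO, bidirectional curve fit.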

[18] = BSK_KF3CT_SRB: Viability Assessment in the BioMAP Diversity Plus: KF3CT Assay (AID 2283069); settings: primary human keratinocytes with fibroblasts;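 note: total protein by sulforhodamine B staining as a cytotoxicity measure; read 24 h after compound addition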
In short: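 Human primary keratinocyte plus foreskin fibroblast co-culture exposed to chemicals for 24 h. Total protein measured by 0.1% sulforhodamine B staining after 10% TCA fixation, read at 560 nm; bidirectional fitting versus DMSO baseline.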

[19] = read-out: Interleukin-1 alpha (IL1a), IL1A (gene 3552); assay: BSK_KF3CT_IL1a: BioMAP Diversity Plus: KF3CT Assay for Interleukin-1 alpha (IL1a) Biomarker Activity (AID 2283070); settings: primary human keratinocytes with fibroblasts; actives raise or lower the signal
In short: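 Human keratinocyte plus foreskin fibroblast primary co-culture, sampled 24 h after chemical dosing. IL-1a measured by ELISA; responses fitted bidirectionally against DMSO baseline (negative control), so gain or loss of signal both count.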

[20] = BSK_hDFCGF_SRB: Viability Assessment in the BioMAP Diversity Plus: hDFCGF Assay (AID 2283061); settings: primary human foreskin fibroblasts;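 note: cells exposed to compound for 24 h before the read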
In short: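 Human foreskin fibroblasts in 96-well plates were treated 24 h. Total protein was measured by 0.1% SRB staining after 10% TCA fixation, read at 560 nm. Data were fitted bidirectionally against DMSO.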

Measured: AC50

CNC(=O)Oc1ccccc1OC(C)C
inactive: [1] | [2] | [3] | [4] | [5] | [6] | [7] | [8] | [9] | [10] | [11] | [12] | [14] | [15] | [16] | [17] | [18]
active: [13] 2.38 µM | [19] 987 nM

O=S(=O)(O)C(F)(F)C(F)(F)C(F)(F)C(F)(F)C(F)(F)C(F)(F)C(F)(F)C(F)(F)F
inactive: [1] | [2] | [3] | [4] | [5] | [6] | [7] | [8] | [9] | [10] | [11] | [13] | [14] | [15] | [16] | [17] | [18] | [19]
active: [3] 21.7 µM [middle of 7 runs] | [5] 13 µM and 30 µM | [6] 35.1 µM and 30.8 µM | [7] 3.97 µM | [10] 48.1 µM and 48.4 µM | [11] 0.485 µM | [14] 20 µM and 29.6 µM and 30 µM | [15] 20 µM and 48.5 µM | [16] 29.9 µM | [17] 23.1 µM [middle of 5 runs] | [18] 39.2 µM and 29.9 µM | [19] 28.1 µM and 16.4 µM

CCC(C)Nc1c([N+](=O)[O-])cc(C(C)(C)C)cc1[N+](=O)[O-] (stereo not given)
active: [3] 15.3 µM | [7] 33 µM | [9] 20 µM | [10] 21.5 µM | [20] 32.9 µM | [14] 15.4 µM | [15] 5.08 µM
inactive: [1] | [2] | [4] | [5] | [6] | [8] | [11] | [13] | [16] | [17] | [18] | [19]

CC(C)OC(=O)Nc1cccc(Cl)c1
inactive: [1] | [2] | [3] | [4] | [5] | [6] | [7] | [8] | [9] | [10] | [20] | [11] | [13] | [14] | [15] | [16] | [17] | [18] | [19]

O=C(O)CCCOc1ccc(Cl)cc1Cl
active: [17] 23.6 µM
inactive: [1] | [2] | [3] | [4] | [5] | [6] | [7] | [8] | [9] | [10] | [11] | [13] | [14] | [15] | [16] | [18] | [19]
